The text below walks through data of PubChem BioAssay.

Records with an inconclusive call do not appear. Active and inactive are the calls of the source. Unless noted, no cut-off is given here; in the data, nearly all actives have AC50 up to about 26 µM.

A short description of assay [1]: viability loss in pontine glioma line – cell-based, JHH-DIPG-1, MIPE4.0, CellTiter-Glo, qHTS, dose response (AID 1347062; cut-off not given, nearly all actives have AC50 up to about 27 µM;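 for AC50: cells exposed to compound for two days before readout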). Conditions: JHH-DIPG-1 viability, CellTiter-Glo ATP luminescence.
A short description of assay [2]: viability loss in pontine glioma line – cell-based, SU-DIPG-IV, MIPE4.0, CellTiter-Glo, qHTS, dose response (AID 1347063; cut-off not given, nearly all actives have AC50 up to about 30 µM;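 note: compound exposure lasted 48 hours before the viability readout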). Conditions: CellTiter-Glo ATP luminescence. (In general: Cellular ATP, detected with luciferase, serves as a proxy for viable cell number.)
The nature of assay [3]: growth inhibition of DIPG cells – cell-based, MIPE4.0 library, CellTiter-Glo luminescence, qHTS (AID 1347066; cut-off not given, nearly all actives have AC50 up to about 30 µM;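 note: cells exposed to compound for 48 hours before readout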). The note with it: SU-DIPG-VI viability, CellTiter-Glo ATP luminescence.
The target of assay [4] is NAD(+) hydrolase SARM1 (Homo sapiens) (UniProt Q6SZW1). Put plainly: blocking NAD cleavage by SARM1 SAM-TIR – cell lysate, NAD-Glo luminescence (AID 1508614;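 active = compound whose remaining NAD level is above about 45 nM, limit read from the data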;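 note: higher remaining NAD means stronger inhibition of SARM1 NADase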). Conditions: SAM-TIR HEK293T lysate NADase, at 1 µM, stronger effect = higher value.
Assay [5] is described as follows: viability loss in pontine glioma line – cell-based, SU-DIPG-XVII, MIPE5.0, CellTiter-Glo, qHTS, dose response (AID 1347060). The note with it: CellTiter-Glo ATP luminescence.
Assay [6] is described as follows: viability loss in pontine glioma line – cell-based, SU-DIPG-XIII, MIPE4.0, CellTiter-Glo, qHTS, dose response (AID 1347061; cut-off not given, nearly all actives have AC50 up to about 37 µM;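 note: cells exposed to compound for 48 hours before readout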). Conditions: CellTiter-Glo ATP luminescence.
The nature of assay [7]: viability loss in pontine glioma line – cell-based, SU-DIPG-XXV, MIPE5.0, CellTiter-Glo, qHTS, dose response (AID 1347065).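 Note: cells exposed to compound for 48 hours before ATP readout.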 The note with it: CellTiter-Glo ATP luminescence.
Assay [8] is described as follows: JHH-DIPG-1 glioma cell viability, MIPE5.0 library, CellTiter-Glo luminescence, qHTS (AID 1347067).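 Note: cells exposed to compound for 48 hours before readout.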 Conditions: JHH-DIPG-1 glioma viability, CellTiter-Glo ATP luminescence.
Assay [9] can be described thus: compounds altering viability of human ES cells (AID 493140; call rule not given here;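 note: cells exposed to compounds for four days before counting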). Conditions: human embryonic stem cell survival screen; stronger effect = higher value.
A short description of assay [10]: viability loss in pontine glioma line – cell-based, SU-DIPG-XIII, MIPE5.0, CellTiter-Glo, qHTS, dose response (AID 1347064; cut-off not given, nearly all actives have AC50 up to about 23 µM). The note with it: CellTiter-Glo ATP luminescence.
Assay [11] can be described thus: growth inhibition of DIPG cells – cell-based, MIPE5.0 library, qHTS (AID 1347068; cut-off not given, nearly all actives have IC50 up to about 30 µM). Conditions: SU-DIPG-XXV viability. (In general: Quantitative high-throughput screening tests each substance at several concentrations.)
Assay [12] in a line: chitosan synthesis blockers in C. neoformans – flow cytometry, Cibacron Brilliant Red staining (AID 1347148; call rule not given here;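 note: compound exposure lasted three days at 37 degrees C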). The note with it: Cryptococcus neoformans chitosan, stronger effect = lower value; at 10 µM unless noted.
Assay [13] can be described thus: compounds altering HSF1 focus formation in cells – imaging, Selleck Cancer Library (AID 1347162; in the data active = plate-normalised HSF1 focus index below about 0.46). Conditions: human cells, HSF1 nuclear foci imaging, at 10 µM; SSMD: measured here: HSF1 foci SSMD mean; cell count: measured here: cell number; plate-normalised HSF1 focus index: stronger effect = lower value.

Sequence of NAD(+) hydrolase SARM1 (Homo sapiens) (Q6SZW1 whole entry, looked up): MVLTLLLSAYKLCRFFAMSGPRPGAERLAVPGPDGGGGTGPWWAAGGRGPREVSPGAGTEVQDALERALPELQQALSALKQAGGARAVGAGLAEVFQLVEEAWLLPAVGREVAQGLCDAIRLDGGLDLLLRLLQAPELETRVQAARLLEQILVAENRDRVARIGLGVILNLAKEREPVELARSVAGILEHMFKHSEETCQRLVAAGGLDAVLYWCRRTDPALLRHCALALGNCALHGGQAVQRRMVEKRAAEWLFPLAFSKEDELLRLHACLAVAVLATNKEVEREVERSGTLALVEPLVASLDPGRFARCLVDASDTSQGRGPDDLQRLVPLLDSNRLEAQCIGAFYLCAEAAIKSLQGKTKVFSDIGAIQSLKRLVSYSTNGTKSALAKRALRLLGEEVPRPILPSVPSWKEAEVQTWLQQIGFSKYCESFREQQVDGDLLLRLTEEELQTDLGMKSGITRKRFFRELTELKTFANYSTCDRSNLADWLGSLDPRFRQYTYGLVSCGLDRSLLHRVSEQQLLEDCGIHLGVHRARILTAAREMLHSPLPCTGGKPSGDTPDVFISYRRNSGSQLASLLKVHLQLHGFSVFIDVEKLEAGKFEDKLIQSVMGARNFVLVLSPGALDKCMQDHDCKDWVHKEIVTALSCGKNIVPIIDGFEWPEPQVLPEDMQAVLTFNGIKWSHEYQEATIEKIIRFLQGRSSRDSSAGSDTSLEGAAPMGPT

On to `CC1=NN=C(c2ccc(N)cc2)c2cc3c(cc2C1)OCO3`, for which the compound was classed as inactive in assay [1], in assay [2] and in assay [3].
With `CC(CC(C(N)=O)(c1ccccc1)c1ccccc1)N(C)C` (stereo not drawn), the remaining NAD in [4] is 10 nM (inactive).
As to `CCCN1CCO[C@@H]2c3cc(O)ccc3OC[C@H]21`, the compound was called inactive in assay [5], in [6], in assay [1], in assay [2], in [7] and in assay [3]. Moreover, the result in assay [8] was inactive.
Consider `C/C(O)=C(\C#N)C(=O)Nc1cc(Br)ccc1Br`, for which, in assay [9], the survival was 124 (inactive). The compound was classed as inactive in assay [6], in assay [1], in assay [10], in assay [7], in assay [8] and in assay [11]. The fold fluorescence in [12] was 3.51 [at 138.9 µM] (inactive).
For the compound `O=C(N[C@H]1CN2CCC1CC2)c1ccc(Cl)cc1`, the compound was called inactive in [5], in assay [1], in assay [2], in assay [10], in assay [7] and in assay [8]. For the same compound, the call in assay [11] was inactive.
Turning to `O=C(O)CCCO`, in [4], the remaining NAD was 10 nM (inactive).
On to `c1ccc2c(c1)[I+]c1ccccc1-2`, for which, in assay [12], the fold fluorescence is 9.07 [at 179.1 µM] (inactive).
For the compound `CCC1(CC)C(=O)NC(=O)NC1=O`, the remaining NAD in assay [4] was 10 nM (inactive).
Consider `c1ccc(CCCN2CCN(CCOC(c3ccccc3)c3ccccc3)CC2)cc1`, for which the results for the AC50 in assay [1] and in [2] were 20.9 µM (active) and 23.5 µM (active), respectively.
Turning to `COC(=O)[C@@H](N)CCCN=C(N)N[N+](=O)[O-]`, the compound was called inactive in assay [5], in [1], in assay [10], in assay [7], in assay [3] and in [8]. For the same compound, the call in assay [11] was inactive. Moreover, the fold fluorescence in assay [12] was 4.22 [at 214.4 µM] (inactive).
On to `Oc1ccc2c3c1O[C@H]1c4[nH]c5c(c4C[C@@]4(O)[C@@H](C2)N(CC2CC2)CC[C@]314)C[C@@]1(O)[C@H]2Cc3ccc(O)c4c3[C@@]1(CCN2CC1CC1)[C@H]5O4`, for which the outcome in assay [6], in assay [1], in assay [2] and in [3] was inactive.
Regarding `CN(C)CCN(C)CCc1ccc(Cl)c(Cl)c1`, the result in assay [5], in assay [1], in [2], in assay [10], in [7] and in assay [3] was inactive. In assay [11], the outcome was inactive. In addition, the SSMD in assay [13] was 1.43. In assay [13], the cell count amounted to 7160. Besides, the plate-normalised HSF1 focus index in [13] is 1.09 (inactive).
